Compound activity: PubChem, National Center for Advancing Translational Sciences (NCATS)
Pf growth 48h: P. falciparum growth inhibition at 48 hours (one generation). actives 5.9% (n = 310,000). Potency, µM (doses to about 28.7 µM), for the others: at the highest dose activity change, negative = inhibition, hits mostly inhibitors. P. falciparum luciferase growth in erythrocytes, 48 h
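A one-generation exposure of luciferase-tagged malaria parasites in RPMI 1640/Albumax erythrocyte culture, 37 C and 5% CO2. Inhibition is inferred from decreased luminescence after adding detection reagent.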
HCV inh: HCV inhibition | Huh7.5.1 HCVcc-Cre infection, luciferase reporter, 44 h | Potency, µM (top dose mostly 41.8 µM), for the others: at the top dose activity change, negative = inhibition, hits mostly inhibitors | actives 3.4% (n = 340,000)
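Reporter virus HCVcc-Cre (~0.5 moi) infects cells exposed to compound; seeding density 1,000 cells/well with 4 h settling beforehand. Luminescence, 15 sec read, taken 44 h post-infection following a 15 min RT substrate incubation.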
AMA1-RON2 inh: inhibitors of Plasmodium falciparum AMA1-RON2 interaction; Potency, µM (titrated, usually from 58.2 µM), inactives show at the highest dose activity change, negative = inhibition, hits mostly inhibitors; AlphaScreen AMA1-biotinylated RON2 peptide binding; AID 720542; actives 0.2% (n = 360,000);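 note: 0% = vehicle wells and -100% = peptide control; nearly all actives have a fitted effect of over 45% in size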
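AMA1 (3D7) with his tag at 25 nM final met compounds first, then biotinylated RON2 peptide at 25 nM; detection used donor plus acceptor beads, 10 µg/mL apiece, read by AlphaScreen after 30 min at room temperature.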
Pf growth 96h: P. falciparum growth inhibition at 96 hours; AID 504834; actives 6.9% (n = 320,000); Potency, µM (series often up to 28.7 µM), for inactives: top-dose activity change, negative = inhibition, actives largely listed as inhibitors; P. falciparum luciferase reporter growth, 96 h
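Plates of compound plus infected erythrocytes (2% hematocrit, 0.05% parasitemia final) incubate 96 hours, 37 C, 5% CO2. Detection reagent added; reduced luminescence from the parasites' luciferase reporter flags inhibition.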
The depositor's hits bear a star; [ ] = remark or other dose. An excerpt weighted towards active compounds, which were near 11% of everything screened. Calls come from the whole dose curve; as a rule, active = well fitted curve in the direction sought with a large enough effect; inconclusive = small, poorly fitted or top-dose-only effect, or another doubt; inactive = no such curve, though single readings can be large; an effect the other way counts as inactive or inconclusive. Unless noted, % is set by controls: 0 for no effect and ±100 for the full control effect; potency is the fitted concentration of half-maximal effect.

For COCC(C)NC(=O)CCSc1nc(-c2ccc(OC)cc2)cc(C(F)(F)F)n1 (stereo unspecified) the results were Pf growth 48h 5.22µM*, HCV inh inconclusive, AMA1-RON2 inh 10.3% and Pf growth 96h 9.28µM*.
CC12CCC(C(=O)C1)C1(C)CCCC(=O)C21 (stereo unspecified) was read as HCV inh 24.3% and AMA1-RON2 inh -20.8%.
Screening CCOC(=O)c1c(C)oc2c1c(C=NCc1ccccn1)c(O)c1ccccc12 returned Pf growth 48h 2.08µM*, HCV inh 4.47µM*, AMA1-RON2 inh 47.3% and Pf growth 96h inconclusive.
Screening Cc1ccc2cc(C#N)c(NCCNC(=O)C3CC3)nc2c1C returned Pf growth 48h inconclusive, HCV inh 10µM*, AMA1-RON2 inh 2.4% and Pf growth 96h 7.2%.
`O=C(Nc1ccc(OC(F)(F)F)cc1)Nc1cccnc1` gave Pf growth 48h inconclusive, HCV inh 2.9%, AMA1-RON2 inh 39.5% and Pf growth 96h 10.4µM*.
For CCOc1ccc(NC(=O)CN(C)C(=O)c2ccccc2CCc2ccccc2)cc1OCC the results were Pf growth 48h inconclusive, HCV inh inconclusive, AMA1-RON2 inh -26.8% and Pf growth 96h inconclusive.
Screening C[C@@H]1C[C@H]2[C@@H]3CCC4=CC(=O)C=C[C@]4(C)[C@@]3(Cl)[C@@H](O)C[C@]2(C)[C@@]1(OC(=O)c1ccco1)C(=O)CCl returned Pf growth 48h 1.85µM*, HCV inh -22.3%, AMA1-RON2 inh 4.1% and Pf growth 96h 2.08µM*.
NC(=O)N[C@@H](Cc1c[nH]c2ccccc12)C(=O)OCC(=O)N1CCCCC1 was read as Pf growth 48h 11.7µM*, HCV inh 1.5%, AMA1-RON2 inh -9.3% and Pf growth 96h 68.2%.
For CCOC(=O)C1=CN(Cc2ccco2)S(=O)(=O)NC1c1ccc(C(F)(F)F)cc1 (stereo unspecified) the results were HCV inh 13.0% and AMA1-RON2 inh -2.1%.
`Cc1cc(=O)oc2c1c(C)nn2-c1ccc(Br)cc1` gave Pf growth 48h -27.9%, HCV inh inconclusive, AMA1-RON2 inh -1.9% and Pf growth 96h 2.94µM*.
Screening Nc1cc(-c2ccc(Br)cc2)nn1S(=O)(=O)c1cccc2nsnc12 returned HCV inh 11.2µM*, AMA1-RON2 inh -27.6% and Pf growth 96h inconclusive.
Screening Cc1ccc(/C=C/C(=O)N2CCN(S(=O)(=O)c3ccc(C)c(C)c3)CC2)o1 returned Pf growth 48h inconclusive, HCV inh -10.9%, AMA1-RON2 inh 13.5% and Pf growth 96h 5.86µM*.
Clc1ccc(OCc2nnc(SCc3nc4ccccc4[nH]3)n2Cc2ccco2)cc1 was read as Pf growth 48h inconclusive, HCV inh 10µM*, AMA1-RON2 inh 61.3% and Pf growth 96h -15.5%[5.75 µM].
O=C(NCc1cccnc1)C(=O)Nc1cc2c3c(c1)CC(=O)N3CCC2 was read as Pf growth 48h -3.9%, HCV inh 19.7%, AMA1-RON2 inh 9.2% and Pf growth 96h inconclusive.
For COc1ccc(CN(CCC(c2ccc(F)cc2)C2CCOC(C)(C)C2)C(=O)c2ccco2)cc1 (stereo unspecified) the results were Pf growth 48h 9.28µM*, HCV inh inconclusive, AMA1-RON2 inh -23.8% and Pf growth 96h inconclusive.
`Nc1nc2c(ncn2C2C[C@H](O)[C@@H](CO)O2)c(=O)[nH]1` (stereo partly specified) gave Pf growth 48h 3.1%, HCV inh 17.9%, AMA1-RON2 inh 2.2% and Pf growth 96h 2.7%.
For COc1ccc2cc(/C(C)=N/NC(=O)c3cc(-c4cccnc4)nc4ccccc34)ccc2c1 the results were Pf growth 48h -0.9%, HCV inh inconclusive, AMA1-RON2 inh 24.9% and Pf growth 96h inconclusive.
For CCN(CC)CCNC(=O)c1ccc(NC(=O)C2CCN(c3ncnc4sc(C)c(C)c34)CC2)cc1 the results were Pf growth 48h inconclusive, HCV inh 12.6µM*, AMA1-RON2 inh -7.6% and Pf growth 96h inconclusive.
`COC(=O)c1ccccc1NC(=O)CN1C(=O)c2ccccc2C1=O` gave HCV inh 12.6% and AMA1-RON2 inh -6.4%.
O=Cc1cn(CCOc2ccccc2F)c2ccccc12 was read as Pf growth 48h 23.6%, HCV inh 5.2%, AMA1-RON2 inh 19.4% and Pf growth 96h inconclusive.
Screening Cn1c(OCC2CCCO2)nc2cc(-c3ccccc3)sc2c1=O (stereo unspecified) returned AMA1-RON2 inh 15.8%.
`Nc1nc(Cl)nc(N(c2ccccc2)c2ccccc2)n1` gave Pf growth 48h -9.8%, HCV inh -8.6%, AMA1-RON2 inh -6.9% and Pf growth 96h 30.9%.
Screening CC(=O)c1ccc(S(=O)(=O)N2CCN(c3ccnc4cc(Cl)ccc34)CC2)cc1 returned AMA1-RON2 inh -2.9%.
For C=CCOc1c(Br)cc(CNCCCN2CCOCC2)cc1OC the results were Pf growth 48h inconclusive, HCV inh inconclusive, AMA1-RON2 inh -5.2% and Pf growth 96h -17.2%.
For Cc1ccccc1OCC(=O)Nc1ccccc1N1CCCCC1 the results were Pf growth 48h inconclusive, HCV inh inconclusive, AMA1-RON2 inh 8.0% and Pf growth 96h 10.4µM*.
Screening COc1cc2c(C(=O)Nc3ccccc3F)cn(C)c(=O)c2cc1OC returned Pf growth 48h -17.2%[0.00184 µM], HCV inh -9.7%, AMA1-RON2 inh 1.1% and Pf growth 96h 8.28µM*.
`CCc1nn(CCCC(=O)N2CCc3ccccc3C2)c(=O)c2cc3occc3n12` gave Pf growth 48h inconclusive, HCV inh -15.1% and AMA1-RON2 inh -12.7%.
Screening COc1ccc(C(CCN2CCCCC2)c2c(OC)cc(OC)c3c(-c4ccccc4)cc(=O)oc23)cc1 (stereo unspecified) returned Pf growth 48h 10.4µM*, HCV inh 2.82µM*, AMA1-RON2 inh -3.3% and Pf growth 96h 9.28µM*.
`CCN1CCN(Cc2ccc(NC(=O)c3cc(NC(=O)c4cnn(-c5ccccc5)c4N)cc(OC)c3)cc2C(F)(F)F)CC1` gave Pf growth 48h 1.85µM*, HCV inh 6.3%[8.37 µM], AMA1-RON2 inh -12.5% and Pf growth 96h 0.828µM*.
`COc1ccc(CN2C(=O)C(CC(C)C)Nc3ncnc(N4CCCCC4)c32)cc1` (stereo unspecified) gave Pf growth 48h inconclusive, HCV inh -23.6%, AMA1-RON2 inh 1.6% and Pf growth 96h inconclusive.
For COc1ccccc1NS(=O)(=O)c1cccc(NC(=O)c2sc3ccccc3c2Cl)c1 the results were Pf growth 48h 11.7µM*, HCV inh inconclusive, AMA1-RON2 inh -0.9% and Pf growth 96h -20.0%.
`Cc1cccc(-c2nnc(SCc3cc(=O)[nH]c4ccccc34)n2C)c1` gave Pf growth 48h 13.1µM*, HCV inh 10.6%, AMA1-RON2 inh 19.4% and Pf growth 96h inconclusive.
Screening COc1ccccc1N1CCN(Cc2cc(=O)c(OCC#N)co2)CC1 returned Pf growth 48h 9.1%, HCV inh 23.4%, AMA1-RON2 inh -1.0% and Pf growth 96h -13.0%.
`COC(=O)c1cc(C)sc1NC(=O)CSc1ncccn1` gave Pf growth 48h 61.7%, HCV inh -13.2%, AMA1-RON2 inh 37.5% and Pf growth 96h 1.0%.
Cc1ccc2cc(CN(Cc3nnnn3Cc3ccco3)CC3CCCO3)c(=O)[nH]c2c1C (stereo unspecified) was read as Pf growth 48h inconclusive, HCV inh -17.6%, AMA1-RON2 inh -2.3% and Pf growth 96h -26.4%.
CCCCC(C(=O)NC1CCCC1)N(C(=O)c1snc(C(N)=O)c1N)c1ccc(OCC)cc1 (stereo unspecified) was read as Pf growth 48h inconclusive, HCV inh inconclusive, AMA1-RON2 inh -17.5% and Pf growth 96h 1.4%.
`CC(=O)Nc1c(S(=O)(=O)c2ccccc2)c2nc3ccccc3nc2n1Cc1ccccc1` gave Pf growth 48h inconclusive, HCV inh -7.1%, AMA1-RON2 inh 2.3% and Pf growth 96h 268.2%.
